Records with an inconclusive call do not appear. Active and inactive are the calls of the source. Calls follow the shape of the dose curve; as a rule, active = well fitted inhibition curve with a large enough effect; inconclusive = small, poorly fitted or top-dose-only effect; inactive = flat fitted curve, though single readings scatter.
Test system: PC26
Test: qHTS profiling for inhibitors of Plasmodium falciparum proliferation (AID 504749); also: nearly all actives have a fitted effect of over 60% in size;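 as to activity, negative = inhibition: 0% = DMSO vehicle and full inhibition = artemisinin control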
Settings: P. falciparum in erythrocytes, SYBR Green DNA, 72 h; series mostly up to 12.8 µM; activity, negative = inhibition: at the top concentration
Procedure, shortened: (§1)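 Fluorescence of SYBR Green-bound parasite DNA, read at 485/535 nm, served as the growth measure. Infected erythrocytes were cultured with compound 72 h; artemisinin (0.29 uM) and DMSO wells defined the normalization range.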
Potency is read from the fitted curve at half-maximal effect.

activity, negative = inhibition, inactive:
CC1(C)S[C@H]2C(NC(=O)[C@@H](N)c3ccc(O)cc3)C(=O)N2[C@@H]1C(=O)O (stereo not given in full) 3.31% [at 28.7 µM]
CN(C)CCc1c[nH]c2ccc(CC3COC(=O)N3)cc12 (stereo not given) -6.72% [at 28.7 µM]
C[C@@]12CCC(=O)C=C1C=CC1C2CC[C@]2(C)C1CC[C@@]21CCC(=O)O1 (stereo not given in full) -4.15% [at 28.7 µM]
CC(C)Oc1ccc2c(=O)cc(-c3ccccc3)oc2c1 -13.7% [at 28.7 µM]
CC(=O)O[C@@]1(C(C)=O)CCC2C3CC(C)C4=CC(=O)CC[C@@]4(C)C3CC[C@]21C (stereo not given in full) 1.11% [at 28.7 µM]
N[C@@H]1C(O)OC(CO)C(O)C1O (stereo not given in full) -15.3% [at 28.7 µM]
CC(=O)[C@]1(O)CCC2C3C=C(Cl)C4=CC(=O)C5CC5[C@@]4(C)C3CC[C@]21C (stereo not given in full) 7.42% [at 28.7 µM]
C[C@@]12C=CC(=O)C=C1CCC1C3CC(O)[C@@](O)(C(=O)CO)[C@]3(C)CC(O)[C@]12F (stereo not given in full) 2.05% [at 28.7 µM]
CCC1OC(=O)C(C)[C@@H](O[C@H]2C[C@@](C)(OC)C(O)C(C)O2)C(C)[C@@H](O[C@@H]2OC(C)CC(N(C)C)C2O)[C@@](C)(O)CC(C)C(=O)[C@@H](C)C(O)[C@]1(C)O (stereo not given in full) -8.1% [at 28.7 µM]
CC1C2CCC3C4CC=C5CC(N(C)C)CC[C@@]5(C)C4CC[C@@]32CN1C (stereo not given in full) 1.18% [at 28.7 µM]
COC1CC(O[C@H]2/C(C)=C/CC3CC(C[C@]4(CCC(C)C(C5CCCCC5)O4)O3)OC(=O)[C@H]3C=C(C)/C(=N/O)C4OC/C(=C\C=C\[C@@H]2C)[C@@]43O)OC(C)C1O (stereo not given in full) -16.6% [at 28.7 µM]
CCC(C)C(=O)OC1CC(O)C=C2C=CC(C)C(CCC(O)CC(O)CC(=O)O)C21 (stereo not given) -14.2% [at 28.7 µM]
OCC1OC(n2cnc3c(=S)nc[nH]c32)C(O)C1O (stereo not given) -11.6% [at 28.7 µM]

Potency, active:
NC(CCC(=O)N[C@@H](CS)C(=O)NCC(=O)O)C(=O)O (stereo not given in full) 12 µM
CCC(=O)O[C@@]1(C(=O)CCl)C(C)CC2C3CCC4=CC(=O)C=C[C@@]4(C)[C@]3(F)C(O)C[C@]21C (stereo not given in full) 10.7 µM

Test system: PC49
Test: as above
Settings: P. falciparum in erythrocytes, SYBR Green DNA, 72 h; series mostly up to 12.8 µM; activity, negative = inhibition: at the top concentration
Procedure, shortened: as §1

activity, negative = inhibition, inactive:
CC1(C)S[C@H]2C(NC(=O)[C@@H](N)c3ccc(O)cc3)C(=O)N2[C@@H]1C(=O)O (stereo not given in full) 2.26% [at 28.7 µM]
CN(C)CCc1c[nH]c2ccc(CC3COC(=O)N3)cc12 (stereo not given) 5.36% [at 28.7 µM]
C[C@@]12CCC(=O)C=C1C=CC1C2CC[C@]2(C)C1CC[C@@]21CCC(=O)O1 (stereo not given in full) -6.22% [at 28.7 µM]
CC(C)Oc1ccc2c(=O)cc(-c3ccccc3)oc2c1 2.8% [at 28.7 µM]
CCCCCCCCCc1ccc(OCCOCCOCCOCCOCCOCCOCCOCCOCCO)cc1 -3.13% [at 28.7 µM]
CC(=O)O[C@@]1(C(C)=O)CCC2C3CC(C)C4=CC(=O)CC[C@@]4(C)C3CC[C@]21C (stereo not given in full) -19.4% [at 28.7 µM]
N[C@@H]1C(O)OC(CO)C(O)C1O (stereo not given in full) 17.3% [at 28.7 µM]
CC(=O)OCC(=O)[C@@]12OC3(CCCC3)OC1CC1C3CCC4=CC(=O)C=C[C@@]4(C)[C@]3(F)C(O)C[C@]12C (stereo not given in full) -2.9% [at 28.7 µM]
CCC1OC(=O)CC(O)C(C)[C@@H](O[C@@H]2OC(C)[C@H](O[C@@H]3C[C@@](C)(O)C(O)C(C)O3)C(N(C)C)C2O)[C@H](CC=O)CC(C)C(=O)/C=C/C(C)=C/[C@@H]1COC1OC(C)C(O)C(OC)[C@@H]1OC (stereo not given in full) 0.419% [at 28.7 µM]
C=Cc1c(C)/c2[n-]/c1=C\c1[n-]c(c(CC)c1C)/C=c1\[n-]c3c(c1C)C(=O)C(C(=O)[O-])C=3c1[n-]c(c(C)c1CCC(=O)[O-])\C=2.[Cu].[Na+].[Na+] (stereo not given) -17.1% [at 28.7 µM]
CCC(=O)O[C@@]1(C(=O)CCl)C(C)CC2C3CCC4=CC(=O)C=C[C@@]4(C)[C@]3(F)C(O)C[C@]21C (stereo not given in full) -8.03% [at 28.7 µM]
CC(=O)[C@]1(O)CCC2C3C=C(Cl)C4=CC(=O)C5CC5[C@@]4(C)C3CC[C@]21C (stereo not given in full) 15.3% [at 28.7 µM]
C[C@@]12C=CC(=O)C=C1CCC1C3CC(O)[C@@](O)(C(=O)CO)[C@]3(C)CC(O)[C@]12F (stereo not given in full) 16.5% [at 28.7 µM]
CCC1OC(=O)C(C)[C@@H](O[C@H]2C[C@@](C)(OC)C(O)C(C)O2)C(C)[C@@H](O[C@@H]2OC(C)CC(N(C)C)C2O)[C@@](C)(O)CC(C)C(=O)[C@@H](C)C(O)[C@]1(C)O (stereo not given in full) 17.3% [at 28.7 µM]
CC1C2CCC3C4CC=C5CC(N(C)C)CC[C@@]5(C)C4CC[C@@]32CN1C (stereo not given in full) -15.8% [at 28.7 µM]
CCC(C)C(=O)OC1CC(O)C=C2C=CC(C)C(CCC(O)CC(O)CC(=O)O)C21 (stereo not given) 10.1% [at 28.7 µM]
OCC1OC(n2cnc3c(=S)nc[nH]c32)C(O)C1O (stereo not given) 10.8% [at 28.7 µM]

Potency, active:
CO[C@]12C(COC(N)=O)C3=C(C(=O)C(C)=C(N)C3=O)N1CC1NC12 (stereo not given in full) 3.55 µM

Test system: SC27B
Test: as above
Settings: P. falciparum in erythrocytes, SYBR Green DNA, 72 h; series mostly up to 12.8 µM; activity, negative = inhibition: at the top concentration
Procedure, shortened: as §1

activity, negative = inhibition, inactive:
CC1(C)S[C@H]2C(NC(=O)[C@@H](N)c3ccc(O)cc3)C(=O)N2[C@@H]1C(=O)O (stereo not given in full) 1.23% [at 28.7 µM]
CN(C)CCc1c[nH]c2ccc(CC3COC(=O)N3)cc12 (stereo not given) 0.897% [at 28.7 µM]
C[C@@]12CCC(=O)C=C1C=CC1C2CC[C@]2(C)C1CC[C@@]21CCC(=O)O1 (stereo not given in full) -1.96% [at 28.7 µM]
CC(C)Oc1ccc2c(=O)cc(-c3ccccc3)oc2c1 -3.85% [at 28.7 µM]
N[C@@H]1C(O)OC(CO)C(O)C1O (stereo not given in full) 1.7% [at 28.7 µM]
CC(=O)[C@]1(O)CCC2C3C=C(Cl)C4=CC(=O)C5CC5[C@@]4(C)C3CC[C@]21C (stereo not given in full) 10.8% [at 28.7 µM]
C[C@@]12C=CC(=O)C=C1CCC1C3CC(O)[C@@](O)(C(=O)CO)[C@]3(C)CC(O)[C@]12F (stereo not given in full) 3.02% [at 28.7 µM]
CCC1OC(=O)C(C)[C@@H](O[C@H]2C[C@@](C)(OC)C(O)C(C)O2)C(C)[C@@H](O[C@@H]2OC(C)CC(N(C)C)C2O)[C@@](C)(O)CC(C)C(=O)[C@@H](C)C(O)[C@]1(C)O (stereo not given in full) -0.79% [at 28.7 µM]
CC1C2CCC3C4CC=C5CC(N(C)C)CC[C@@]5(C)C4CC[C@@]32CN1C (stereo not given in full) 10.7% [at 28.7 µM]
CCC(C)C(=O)OC1CC(O)C=C2C=CC(C)C(CCC(O)CC(O)CC(=O)O)C21 (stereo not given) 4.51% [at 28.7 µM]
OCC1OC(n2cnc3c(=S)nc[nH]c32)C(O)C1O (stereo not given) 9.39% [at 28.7 µM]

Potency, active:
CO[C@]12C(COC(N)=O)C3=C(C(=O)C(C)=C(N)C3=O)N1CC1NC12 (stereo not given in full) 1 µM

Source: PubChem BioAssay (NCATS)
